# In the library only some 8.9% were active in any assay of this set; here they are far more common.
# MCF10A rereplic – A quantitative high throughput screen for small molecules that induce DNA re-replication in MCF 10a normal breast cells. AID 624296, 2012. hit rate 2.9% among 350,000. Potency, µM (doses to about 46.1 µM), for the others: at the top dose activity, positive = re-replication, hits mostly activators. MCF 10A DNA re-replication, Hoechst nuclear intensity, 48 h; further: potency means the concentration at half of the fitted maximal effect; % of control where 0% means no effect; nearly all actives have a fitted effect of over 50% in size
# DRD3 agonist – qHTS of D3 Dopamine Receptor Agonist: qHTS; AID 652048, 2013; D(3) dopamine receptor (Homo sapiens), P35462; hit rate 0.58% among 410,000; D3R DiscoveRx beta-arrestin cells, luminescence, 90 min; max activation, %; in the data active means max activation above about 30%; further: 0% is about no effect
# Target sequence (P35462 whole entry, looked up): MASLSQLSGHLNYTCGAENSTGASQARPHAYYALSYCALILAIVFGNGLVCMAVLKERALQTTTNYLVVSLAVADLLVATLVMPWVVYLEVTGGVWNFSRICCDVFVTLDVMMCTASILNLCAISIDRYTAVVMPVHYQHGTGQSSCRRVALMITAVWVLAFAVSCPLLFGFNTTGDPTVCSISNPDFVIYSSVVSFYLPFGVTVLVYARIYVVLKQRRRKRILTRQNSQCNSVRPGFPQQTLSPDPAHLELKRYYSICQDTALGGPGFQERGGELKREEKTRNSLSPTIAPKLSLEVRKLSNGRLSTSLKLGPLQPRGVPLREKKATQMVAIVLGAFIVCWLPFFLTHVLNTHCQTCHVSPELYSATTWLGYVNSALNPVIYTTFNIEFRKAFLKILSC
#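 Cells at 1500/well, incubated overnight, then treated with pinned compounds (dopamine as control) for 90 min at 37 degrees C. DiscoveRx reagent added for 30 - 60 minutes at room temperature; luminescence read.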
# DRD3 antagonist – qHTS of D3 Dopamine Receptor Antagonist: qHTS; D(3) dopamine receptor (Homo sapiens), P35462; AID 652054, 2013; max response, negative = inhibition, %; hit rate 2.5% among 360,000; D3R cells, DiscoveRx beta-arrestin luminescence, antagonist mode; stronger effect = lower value; in the data active means max response below about -50%; inconclusive means no clear call, values can overlap the other calls; further: on the % scale 0 is the no-effect control and ±100 the full control effect
#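 Cells expressing the human receptor were seeded at 1500 cells/well, incubated overnight at 37 degrees C in 5% CO2, then exposed to library compounds with dopamine controls for 90 minutes at 37 degrees C before luminescent detection.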
# KB-V1 MDR tox – qHTS assay for MDR1-selective chemotherapeutics: Primary screen using the drug-selected MDR subline cells KB-V1; hit rate 3.4% among 400,000; KB-V1 MDR cells viability, CellTiter-Glo, 72 h; AID 1347076, 2019; Potency, µM (highest dose often 46.1 µM), hits mostly cytotoxic; further: potency means the concentration at half of the fitted maximal effect; on the % scale 0 is the no-effect control and ±100 the full control effect; nearly all actives have a fitted effect of over 60% in size
#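 KB-V1 cells (P-gp-expressing MDR subline of KB-3-1) in phenol-red-free DMEM with 10% FBS were exposed to library compounds over a concentration series for 72 h at 37 degrees C. Viability read by CellTiter-Glo luminescence; concentration-effect curves fitted after normalization.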
# SW480 rereplic – A quantitative high throughput screen for small molecules that induce DNA re-replication in SW480 colon adenocarcinoma cells; SW480 DNA re-replication, Hoechst DNA content imaging, 48 h; hit rate 1.8% among 340,000; Potency, µM (doses to about 46.1 µM), without a hit: at the top dose re-replication activation, hits mostly activators; AID 624297, 2012; further: potency means the concentration at half of the fitted maximal effect; % of control where 0% means no effect; nearly all actives have a fitted effect of over 55% in size
#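 Hoechst fluorescence of nuclei (405 nm excitation, 500-530 nm emission) measured by plate-scanning imager after 48 hr compound exposure at 37 C; re-replication scored as increased number of nuclei with elevated intensity.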
# KB-3-1 cytotox – qHTS assay for MDR1-selective chemotherapeutics: Primary screen using the parental adenocarcinoma cell KB-3-1; KB-3-1 viability, CellTiter-Glo ATP luminescence, 72 h; Potency, µM (titrated, usually from 46.1 µM), hits mostly cytotoxic; hit rate 1.4% among 400,000; AID 1347075, 2019; further: potency means the concentration at half of the fitted maximal effect; on the % scale 0 is the no-effect control and ±100 the full control effect; nearly all actives have a fitted effect of over 60% in size
#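 Parental KB-3-1 adenocarcinoma cells in phenol-red-free DMEM with 10% FBS were pin-treated with compounds at several concentrations, incubated 72 h at 37 °C, and viability read by CellTiter-Glo luminescence; concentration-effect curves were fitted after normalization.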
# Starred values were filed as active, the others as inactive; i = inactive; ? = inconclusive; / = not tested or not shown; [ ] = dose if it differs, or a comment. Unless noted, the call rests on the fitted dose curve; in most records, active means well fitted curve in the direction sought with a large enough effect; inconclusive means small, poorly fitted or top-dose-only effect, or another doubt; inactive means no such curve, though single readings can be large; an effect the other way counts as inactive or inconclusive.
SMILES,MCF10A rereplic,DRD3 agonist,DRD3 antagonist,KB-V1 MDR tox,SW480 rereplic,KB-3-1 cytotox
OCC[N+]1(CCc2ccccc2)CCOCC1,/,/,/,i,/,i
O=C1CC(c2ccc(F)cc2)Cc2nc(N3CCN(c4ccccc4)CC3)ncc21 (centres undefined),?,10.1,-24.4,i,-2.7%,i
CCOc1ccccc1NC(=O)c1c(NCc2ccc(OC)c(OC)c2OC)sc2c1CCC(C)C2 (centres undefined),/,-19.6,/,i,/,i
CCCN(CC(=O)Nc1ccccc1C)C(=O)CCl,?,-7.1,-8.6,?,19.8%,16.4µM*
CCOc1ccc(C2C(=O)N(C3CCCCC3)CC(=O)N2Cc2ccccc2OC)cc1OC (centres undefined),/,-15.3,/,/,/,/
Cc1cc(NC(=O)c2cc(-c3ccc(F)cc3)on2)nn1Cc1ccc(Cl)cc1,/,6.3,/,/,/,/
COc1ccccc1OCCn1cc(/C=C(\C#N)C(=O)NCc2ccco2)c2ccccc21,13.5%,-1.9,-0.8,3.66µM*,-63.5%,i
COc1ccccc1NC(=O)c1ccc(CN2C(=O)C(C)=C(c3ccc(C)c(C)c3)S2(=O)=O)cc1,/,-0.2,/,i,/,i
O=C(Nc1ccc2c(c1)C(=O)N(CC1CCCO1)C2=O)c1ccc(Cl)c(Cl)c1 (centres undefined),12.5%,-6.3,30.0,20.6µM*,-0.8%,i
O=C(C1CCN(S(=O)(=O)Cc2ccccc2)CC1)N1CCN(c2cccc(Cl)c2)CC1,/,13.0,/,i,/,i
COc1cc(C2CC(=O)Nc3c2c(=O)[nH]c2ncnn32)ccc1O (centres undefined),/,3.3,/,/,/,/
Oc1cc(NCc2ccc(Cl)cc2)cc2cccnc12,-5.8%,/,/,i,13.2%,16.4µM*
CCCCNc1nc(Oc2ccc(OCC)nn2)nc(N2CCOCC2)n1,/,1.5,/,?,/,i
COc1cccc(-c2noc(C3CCCN(C(=O)CC(C)(C)C)C3)n2)c1 (centres undefined),0.461µM*,0.5,-6.1,i,24.0%,i
O=C(O)[C@@H]1[C@H]2C[C@H]3c4[nH]c5ccccc5c4CCN3C[C@@H]2CC[C@@H]1O,-3.5%,-70.6,-61.0*,i,-5.3%,i
NC(=O)c1cc[n+](CC2=C(C(=O)O)N3C(=O)[C@@H](NC(=O)[C@H](c4ccccc4)S(=O)(=O)[O-])[C@@H]3SC2)cc1,1.2%[20.6 µM],/,/,/,-0.7%[20.6 µM],/
CC(=O)Nc1ccc(NC(=O)CN(C)S(=O)(=O)c2ccc3c(c2)CCC(=O)N3)cc1,8.7%,-2.9,23.4,i,-10.5%,i
c1ccc(CN2CCN(c3nc(NCc4ccco4)c4ccccc4n3)CC2)cc1,?,-13.1,-81.9*,3.66µM*,?,?
CC(=O)c1cccc(NC(=O)Cn2nc(C(F)(F)F)c3c2CCC3)c1,/,-12.0,/,i,/,i
CCOc1ccc(CNCc2c(C(=O)O)c(C)n(Cc3c(F)cccc3Cl)c2C)cc1OC,/,-5.5,/,?,/,i
O=C(/C=C/c1ccco1)N1CCN(S(=O)(=O)c2cccc([N+](=O)[O-])c2)CC1,1.8%,-2.8,-16.8,23.1µM*,-1.5%,i
CCC(=O)c1ccc(N2CCN(C(=O)c3ccc(Br)cc3)CC2)c(F)c1,4.3%,6.2,-12.3,14.6µM*,-1.4%,i
CC(C)NCCCOc1ccc(Cl)cc1Br,-0.8%,3.0,-73.0*,i,-1.7%,i
COC(=O)c1ccc(C)c(NS(=O)(=O)c2ccc3c(c2)OCCO3)c1,0.0%,-11.0,-11.0,1.16µM*,-1.5%,2.31µM*
Cc1ccc(C)c(Cn2c(=O)cc(C)c3c(C)nn(-c4cccc(F)c4)c32)c1,/,-9.9,/,i,/,i
SMILES,MCF10A rereplic,DRD3 agonist,DRD3 antagonist,KB-V1 MDR tox,SW480 rereplic,KB-3-1 cytotox
Cc1ccn2c(CNCCCn3cccn3)c(C(=O)N3CCCCCC3)nc2c1,-1.1%,-14.8,-58.1*,i,1.1%,i
C=CCn1c(SCc2ccc(Br)cc2F)nc2cc(C(=O)O)ccc2c1=O,?,13.3,-9.1,i,-0.6%,i
N#Cc1cc2c(=O)n3ccccc3nc2n(-c2nnc(SCc3ccccc3Cl)s2)c1=O,/,0.8,/,i,/,i
CCOCN(C(=O)Cn1cnc2cc(C)c(C)cc21)c1c(C)cccc1CC,/,4.4,/,5.17µM*,/,?
CCN(C(=O)COC(=O)CCOc1ccc(C(C)(C)C)cc1)c1c(N)n(Cc2ccccc2)c(=O)[nH]c1=O,23.1µM*,-0.9,-14.2,i,-0.3%,25.9µM*
O=c1cc(-c2ccc(F)cc2)nc(SCc2nc(-c3ccccc3Cl)no2)[nH]1,/,-14.8,/,i,/,i
O=C(Nc1ccc(C(F)(F)F)cc1)C1CCCN1S(=O)(=O)c1cccc2cccnc12 (centres undefined),17.7%,-4.0,13.5,4.61µM*,1.5%,23.1µM*
N#C/C(=C\c1cn(Cc2ccccc2F)c2ccccc12)C(=O)NCc1ccco1,18.4µM*,5.8,13.0,i,29.7%,i
C#CC(C)(CC)NC(=O)Cn1nnc(-c2ccc(OCc3ccccc3F)cc2)n1 (centres undefined),/,11.7,/,i,/,i
CCCn1nc(NS(C)(=O)=O)c2cc3cccc(C)c3nc21,9.0%,0.0,-53.3*,i,-1.3%,i
CC(=O)Nc1ccc(Nc2nc3c(S(=O)(=O)c4cccc(Cl)c4)nnn3c3ccsc23)cc1,/,1.0,/,i,/,i
O=C(NCCc1ccccc1)c1cc(Sc2ccc(F)cc2F)nc2ccccc12,/,2.9,/,/,/,/
CN1CCN(c2ccc(Nc3c4ccccc4nc4ccccc34)cc2)CC1,/,/,/,23.1µM*,/,14.6µM*
Cc1ccc(CNC(=O)c2cnc(N(C)C)nc2)cc1,/,2.4,/,i,/,i
O=C(CCn1c(=O)c2ccccc2n(CC(=O)Nc2ccc(F)cc2)c1=O)NCCc1ccccc1,/,6.1,/,i,/,i
CCN1CCN(C(=O)c2cnn(-c3cccc(C)c3)c2C2CCN(C(=O)OC(C)(C)C)CC2)CC1,/,-13.9,/,i,/,i
